The values below come from PubChem BioAssay (NCI).

Molecules are shown by their SMILES. This is part of a sample that, as a whole, favours compounds with a hit. Of some 83,000 tested, about 20% had one in any assay.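 Single-dose data. Exposure time 48 hours. Values below 10 considered active.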 Values without a mark were called inactive. Activity calls are given as the source filed them.

For the assay, the system named is A498 renal. Put plainly: NCI-60 one-dose screen, 48 h (100 = growth as untreated, 0 = no growth, -100 = all killed). Conditions: 10 µM. Here is the method: Growth inhibition of the A498 human tumor cell line is measured as a screen for anti-cancer activity. Cells are grown in 96 well plates and exposed to the test compound for 48 hours. Compounds are tested at a single concentration, which is 10^-5 M for most compounds. The reported endpoint is percent growth (GI% or GIPRCNT), where numbers from 0 - 100% represent growth inhibition, and numbers from -100% - 0 represent cell death. For example, a value of 40 represents 60% growth inhibition. A value of 0 means no net growth occurred over the course of the experiment. A value of -40 indicates 40% of cells at the beginning of the experiment died by the end of the experiment. A value of -100 means all cells are dead at the end of the experiment.
NCI-60 Human Tumor Cell Lines Screen was performed using the standard one-dose NCI protocol, which is described in more detail at https://dtp.cancer.gov/discovery_development/nci-60/default.htm.
Compounds with GIPRCNT values below 10 were considered active. Activity score was based on GIPRCNT using the following formula: […]
Score is 0 for GIPRCNT values of 100 or above, 50 for GIPRCNT values of 0, and 100 for GIPRCNT values of -100.
Consider `O=C(c1ccccc1)N(C(=O)c1ccccc1)N1CCCC1`, for which the growth is 106%.
As to `Cc1ccc(NCCN(C)CC(C)O)c2c(=O)c3ccc(Cl)cc3sc12` (stereo not given), the growth was 73.8%.
The result for `O=C(CCl)Nc1ccc(Cc2ccc(NC(=O)CCl)cc2)cc1` reads 111%.
The same measure for `c1ccc(CSc2ncccc2-c2nnc(SCCN3CCOCC3)o2)cc1`: 107%; for `COc1cc2nc(SCC(=O)Nc3cc(OC)c(OC)c(OC)c3)n(Cc3ccccc3)c(=O)c2cc1OC`: -8.93% (active).
With `COc1cc(C(=O)/C=C/c2c[nH]c3ccccc23)cc(OC)c1OC`, the growth is 10.2%.
The result for `COc1cc(N)c2ncccc2c1SC` reads 71.8%.
The result for `Cc1ccc(C2NC(=S)N3C(c4ccc(C)cc4)NC(=S)N23)cc1` (stereo not given) reads 49.6%; that for `O=C1Cc2cc(CCN3CCN(c4nsc5ccccc45)CC3)c(Cl)cc2N1`, 64.1%; that for `COc1cc(C2C(C#N)=C(N)Oc3cc(O)ccc32)cc(OC)c1OC` (stereo not given), -5.59% (active).
The result for `N#Cc1cnn(C(=O)c2nn(-c3ccc(Cl)cc3)cc2O)c1N` reads 48.6%.
As to `O=C1CSC(=S)N1/N=C/c1ccc(Cl)s1`, the growth was 103%.
The same measure for `O=S(=O)(O)c1ccc(Cl)cc1`: 110%.
The result for `O=c1c(Br)ccc(Br)cc1Br` reads 93%.
In the case of `C=CCn1c(SCC(=O)Nc2ccc(C(=O)/C=C/c3ccc(Cl)cc3)cc2)nnc1-c1cc(-c2ccccc2)nc2ccccc12`, the growth is 81.4%.
The result for `COc1ccc(N(C)c2ncnc3occ(C)c23)cc1` reads 68.7%; that for `CC[N+](CC)=c1ccc2nc3c(cc(NCc4ccccc4)c4ccccc43)oc-2c1`, 44.8%; that for `CC(C)N(CCOc1ccc(-c2nc3sccn3c2-c2ccnc(S(C)(=O)=O)n2)cc1)C(C)C`, 60.3%.
The result for `COc1cc(-c2ccc[nH]2)[nH]c1/C=C1\N=C(C)C(C(=O)NC(C)C)=C1C` reads 67.7%; that for `COc1cc(-c2nn(-c3cccc(NC(=O)CCN4CCN(c5ccccc5)CC4)c3)cc2-c2ccncc2)ccc1Cl`, 5.91% (active).
The result for `CC(C)(C)OC(=O)N1CCc2c(sc3ncnc(N/N=C/c4cccc(Br)c4)c23)C1` reads 72.7%; that for `CS(=O)(=O)c1nccc(-c2c(-c3ccc(OCCc4ccccc4)cc3)nc3sccn23)n1`, 84.5%.
As for `COc1cc(-c2nn(-c3cccc(NC(=O)NCCNS(=O)(=O)c4ccc(Cl)cc4)c3)cc2-c2ccncc2)ccc1Cl`, the growth is -10.5% (active).
The same measure for `Nc1nc(-c2ccc(Cl)cc2)cc(-c2cc3ccccc3oc2=O)n1`: 99.5%; for `CN1CCN(C2=Nc3ccccc3Oc3ccc(Cl)cc32)CC1`: 81.3%.
The result for `CCOc1ccccc1/C=N\N=C\c1ccccc1O` reads 91.2%.
The result for `O=C1/C=C/[C@@H](O)[C@@H]2C[C@@H](O)C[C@H]2/C=C/CCC[C@H](CCc2ccc(C(F)(F)F)cc2)O1` reads -29.7% (active).
`O=[N+]([O-])c1ccc2ncccc2c1Cl`: the growth was 100%.
Consider `CCN(CC)CCOc1ccc2c(c1O)C(=O)c1ccccc1C2=O`, for which the growth was 88.3%.
The result for `O=[N+]([O-])c1cc(Cl)cc(Cl)c1O` reads 106%; that for `O=C(CCCCCCC(=O)Nc1ccccc1)NO`, -44.9% (active).
The same measure for `O=C(N/N=C/c1c(Cl)cccc1Cl)c1ccccc1Nc1cccc(C(F)(F)F)c1`: -5.76% (active); for `CC(CN(C)C)Oc1ccccc1NC1=C(Cl)C(=O)C(Nc2ccccc2OC(C)CN(C)C)=C(Cl)C1=O` (stereo not given): 26.4%; for `Nc1ncnc2c1ncn2C1(CO)OCC(O)C(O)C1O` (stereo not given): 108%.
With `Nc1nccc(OCCO)n1`, the growth was 114%.
The result for `COc1ccc(C(=O)c2cc3c(OC)c(OC)c(OC)cc3[nH]2)cc1` reads 59.9%; that for `COc1ccc(-c2cc(-c3ccc(Cl)cc3)nc(SCCCCCCC(=O)NO)n2)cc1OC`, 67.9%.
`Nc1ccc(CC[C@H]2CCC/C=C/[C@@H]3C[C@H](O)C[C@H]3[C@H](O)/C=C/C(=O)O2)cc1`: the growth was -32.4% (active).
The same measure for `O=C(O)COc1c(Cl)cc([N+](=O)[O-])cc1Cl`: 97.5%.
Turning to `COc1cccc(-c2nc3sccn3c2-c2cccc(S(C)(=O)=O)c2)c1`, the growth is 106%.
